Out of some 360,000 compounds screened, about 17,000 (4.7%) were called active. Inconclusive results (about 5%) are left out. The sample as a whole holds a higher share of actives than the screen did. A number with no mark means an inactive call. Rule as the data show it: active = activity change below about -50%; inconclusive = mostly about -30% to -49%; inactive = weaker than that.
Assay: qHTS for Inhibitors of Inflammasome Signaling: IL-1-beta AlphaLISA Primary Screen
Settings: THP-1 LPS/ATP IL-1B secretion, 16 h; at 57.5 µM, active compounds read low
How it was run: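 Secreted IL-1B measured by AlphaLISA bead assay after 16 h compound exposure of THP-1 cells; compounds (final up to 57.5 uM) added 1 h before LPS (250 ng/mL) and ATP (1.25 mM) stimulation; lower signal means less secretion.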
% is scaled to controls: 0 for no effect and ±100 for the full control effect.

Row | Structure (SMILES) | activity change
1 | Cc1ccc(-c2ccc(CN3C(C)C(=O)N(Cc4cn(CCC5OCCCO5)nn4)CCS3(=O)=O)cc2)cc1 (centres undefined) | -2.45%
2 | CSc1nc2ccc(NC(=O)c3c(F)cccc3F)cc2s1 | -101% (active)
3 | CC(C)(O)C(=O)NN(C(=O)c1ccccc1)c1cccc(Br)c1 | -15.5%
4 | CCn1nc(C(=O)NNC(=O)C2CSC3(C)CCC(=O)N23)c2ccccc2c1=O (centres undefined) | 4.8%
5 | O=C(Nc1ccc(N2CCN(C(=O)c3ccccc3)CC2)c(Cl)c1)c1cccnc1 | -81.2% (active)
6 | O=C1C(=O)N(c2ccccc2)C(c2ccccc2)C1c1ccccc1 (centres undefined) | 5.18%
7 | CCCOc1ccc(C(=O)CCC(=O)OC(C)C(=O)Nc2ccc(NC(C)=O)cc2)cc1 (centres undefined) | 10.1%
8 | O=C(NCc1ccccc1)C1=C[C@@H](C2CCCCC2)C[C@@H](OCc2ccc(CO)cc2)O1 | -17.5%
9 | Cc1nn(-c2ccccc2)c2c1C(=O)NC(=O)C(C)(C)C2 | -17.4%
10 | O=C(OC1CC2CC1[C@H]1CCCCN1C2=O)N1CCOCC1 (some centres undefined) | 7.59%
11 | Cc1nnc(NC(=O)CSc2nc(C3CCCCC3)nc3ccccc23)s1 | -0.35%
12 | O=C(CCC1CCCN(C(=O)Cc2ccc(F)cc2)C1)N1CCN(c2ccccn2)CC1 (centres undefined) | -15.7%
13 | CC(Nc1nc(C(F)(F)F)nc2ccccc12)c1cccs1 (centres undefined) | -63.4% (active)
14 | Cc1cc(C(=O)COc2ccc(Br)cc2F)c(C)n1C1CC1 | -54.4% (active)
15 | CN(Cc1ccccc1F)C(=O)C(Cc1ccccc1)NC(=O)c1ccccc1 (centres undefined) | -84.2% (active)
16 | CCOC(=O)/C(C#N)=C/c1cn(CCC(=O)O)nc1-c1ccc(Br)cc1 | 0%
17 | CCOc1cc(C=NNC(=O)CCCC(=O)NN=Cc2ccc(O)c(OCC)c2)ccc1O | 0%
18 | O=C(CSc1n[nH]c(=O)n1-c1ccccc1)Nc1ccccc1C(F)(F)F | 14.4%
19 | CCCC/C(C)=N/NC(=O)NC1CCCCC1 | 14.3%
20 | COC(=O)N/N=C/c1cn(CCCOc2ccc(C)cc2)c2ccccc12 | -91% (active)
21 | C[n+]1cccc(C(=O)O)c1 | -10.8%
22 | COc1ccc(-c2nnc(-c3ccc4ccccc4c3)o2)cc1 | -20.9%
23 | CC(C)C1CC2=C(C(=O)OC(C)(C)O2)C(c2ccc(F)cc2)O1 (centres undefined) | 43.5%

Row | Structure (SMILES) | activity change
24 | CC1Cc2ccccc2N1S(=O)(=O)c1cccc(C(=O)NCC(c2ccco2)N2CCCC2)c1 (centres undefined) | -6.87%
25 | Cc1ccc(S(=O)(=O)N2CCN(C(=O)c3cccs3)CC2)cc1 | 0%
26 | CCOc1ccc(C(=O)CCC(=O)Nc2ccncc2)cc1 | 2.33%
27 | COc1ccc(-c2ccc(CNCCCN3CCOCC3)o2)cc1Cl | -66% (active)
28 | COc1ccc(C(C)(C)C)cc1NC(=O)CN(C)C1=NS(=O)(=O)c2ccccc21 | 10.7%
29 | COc1cc(/C=C/c2ccc(/C=C/c3cc(OC)c(OC)c(OC)c3)cc2)cc(OC)c1OC | 94.5%
30 | COc1ccccc1NC(=O)C(CC(=O)O)Cc1cc(C)cc(C)c1 (centres undefined) | 14.1%
31 | CC1=NN(c2cccc(Cl)c2)C(=O)C12CC(C)=C(C)CS2 (centres undefined) | -78.4% (active)
32 | COc1cccc2sc(N(CCCN(C)C)C(=O)CCS(=O)(=O)c3ccccc3)nc12 | -103% (active)
33 | COc1ccc(Nc2nc(NCc3ccco3)nc(N/N=C/c3ccccc3Cl)n2)cc1 | -12.1%
34 | NC(=O)C1(N2CCCCC2)CCN(C2CC(=O)N(Cc3ccc(N4CCCC4=O)cc3)C2=O)CC1 (centres undefined) | -8.36%
35 | CN(C)C1CN(Cc2cn(Cc3ccccc3)nn2)S(=O)(=O)C1 (centres undefined) | -13.3%
36 | COc1cc(/C=C2/C(=O)ON=C2C)ccc1OCc1cccc(F)c1 | -6.27%
37 | CCOCCCNC(=O)C1(O)c2cc(Br)ccc2NC(=O)N1c1ccc(C)c(C)c1 (centres undefined) | 29.6%
38 | COc1ccc(C(=O)O/N=C(\N)Cc2ccc(Cl)cc2Cl)cc1OC | -58.9% (active)
39 | COc1ccccc1-c1n[nH]nc1C1=CC(=O)CC(C)(C)C1 | -12.1%
40 | O=S1(=O)CC(N2CCSCC2)CN1Cc1cn(Cc2cccc(Cl)c2)nn1 (centres undefined) | -25.6%
41 | O=C(Cc1ccc(Cl)cc1)NC1CCS(=O)(=O)C1 (centres undefined) | -6.66%
42 | Cc1ccc(CCN2CC(C(=O)O)CC2=O)cc1 (centres undefined) | -6.28%
43 | CCOc1cc(C(=O)O)ccc1OCCOc1ccccc1 | 4.78%
44 | CCN1CCN(C(=O)CN(C)S(=O)(=O)c2ccc3ccccc3c2)CC1 | 20.4%
45 | O=S(=O)(NCCc1ccccn1)c1cc(Cl)cc(Cl)c1O | 0%
46 | CCCN(CCC)CC(O)COc1ccccc1C(=O)Nc1ccccc1 (centres undefined) | -6.43%

Row | Structure (SMILES) | activity change
47 | COCc1[nH]nc2c1C(C1C=CCCC1)C(C#N)=C(N)O2 (centres undefined) | -72.1% (active)
48 | CC(C)C1Cc2[nH][nH]c(=O)c2C(c2ccc(Cl)cc2)O1 (centres undefined) | 0.108%
49 | OCCC1CN(Cc2cccc(OC3CCCC3)c2)CCN1Cc1ccsc1 (centres undefined) | -20.7%
50 | CCCCCNC(=O)C1c2ccccc2Oc2ccccc21 | -3.75%
51 | C#CCOc1ccc(/C=C2/C(=O)NN(c3ccccc3)C2=O)cc1OC | 11.3%
52 | O=C(Nc1ccc(Cl)cc1)c1csc([C@@H]2O[C@H](CO)[C@H](O)[C@H](O)[C@H]2O)n1 | 17.3%
53 | C#CCOCCOCCOCCNc1nc(N2CCN(C(=O)[C@H](CCC(=O)O)n3cc(CN)nn3)CC2)nc(N2CCN(C(=O)[C@H](CCC(=O)O)n3cc(CN)nn3)CC2)n1 | 25.6%
54 | Cc1cc(C(=O)N2CCCC2(C)C(=O)O)c(C)o1 (centres undefined) | -11.9%
55 | N#CCCN(C(=O)Nc1ccc(Cl)c(Cl)c1)C1CCCCC1 | -24.2%
56 | O=C(c1cccnc1)N(Cc1ccccc1)C(=O)c1cccnc1 | 33%
57 | CCOc1nc(OCC)nc(-n2cc(-c3ccccc3)nn2)n1 | -60.1% (active)
58 | CC(C)(C)Nc1nc(-c2ccccn2)nc2ccccc12 | -9.69%
59 | Cc1c(NC(=O)c2cc(-c3ccc(Br)cc3)on2)c(=O)n(-c2ccccc2)n1C | -16.8%
60 | Cc1ccc(-n2c(SCC(=O)N3c4ccccc4Sc4ccccc43)nnc2-c2ccncc2)cc1 | -10.1%
61 | Cn1c(=O)n(C)c2cc(/C=N/NC(=O)c3cccc(Br)c3)ccc21 | -10.6%
62 | CCc1nc2c(=O)[nH]cnc2o1 | -0.15%
63 | CCNC(=O)CCc1nc(-c2ccc(C(C)(C)C)cc2)no1 | -3.31%
64 | C[C@@H]1CN([C@@H](C)CO)S(=O)(=O)c2ccc(-c3ccc(C(=O)N(C)C)cc3)cc2O[C@@H]1CN(C)Cc1ccccc1C(=O)O | 23.1%
65 | Cc1ccc(C)c(NC(=O)c2cc(-c3cc(C)cc(C)c3O)n[nH]2)c1 | -93.5% (active)
66 | Cc1ccccc1N1CCN(Cc2nc(Cc3ccccc3F)no2)CC1 | 15.1%
67 | O=C(COc1ccc(Br)cc1F)NCC1(N2CCCCC2)CCCCC1 | -9.53%
68 | Cc1ccc(-c2nc(-c3ccncc3)no2)c(C)c1 | -25.6%
69 | O=[N+]([O-])c1ccccc1/C=C/CN1CCCC(CO)C1 (centres undefined) | -11.3%

Row | Structure (SMILES) | activity change
70 | Cc1nnc(N/N=C/c2ccccn2)[nH]c1=O | 266%
71 | O=C(Nc1cnn(Cc2ccc(Cl)cc2)c1)C1CCCC1 | -16.9%
72 | COc1ccc(OC)c(C(=O)NC2CCCc3c2cnn3-c2cc(C)cc(C)c2)c1 (centres undefined) | -20.1%
73 | Cc1cc2c(cc1C)NC1(C[C@H]3CCC(=O)N4CC[C@@H](C1)[C@@H]34)C(=NC(C)(C)CC(C)(C)C)N2 (some centres undefined) | 1.01%
74 | O=C1NC[C@H](Cc2ccc(O)cc2)N(C[C@H]2CCCN2C[C@H](Cc2ccccc2)N2C[C@H](Cc3ccccc3)N(CCc3ccccc3)C(=O)C2=O)C1=O | -12.9%
75 | COCCNC(=S)N1CCN(C)CC1 | 26.6%
76 | CC(C)c1csc(CN2CCC(CO)(Cc3ccccc3)CC2)n1 | -21.7%
77 | CC(=NNC(=S)N1CCCCCC1)c1ccccn1 | -106% (active)
78 | O=[N+]([O-])c1ccc(N/N=C/c2ccccc2)cc1 | -59.6% (active)
79 | Cc1nn(-c2ccccc2)c(-n2cccc2)c1C(=O)O | 20.3%
80 | O=C(c1ccc(=O)[nH]c1)N(Cc1ccco1)C1(C(=O)NC2CCCCC2)CCCCC1 | -5.54%
81 | COC(=O)C[C@H]1C=C[C@@H](NS(=O)(=O)c2ccc(C)cc2)[C@@H](CO)O1 | 34.5%
82 | CNCC[C@H](Oc1ccc(C(F)(F)F)cc1)c1ccccc1 | -68.4% (active)
83 | COc1cccc(NC(=O)CN(C)C(=O)/C=C/c2cn(-c3ccccc3)nc2-c2cccs2)c1 | -24.8%
84 | CN(C)c1ccc(/C=N/NC(=O)C(O)c2ccc(Br)cc2)cc1 (centres undefined) | -3.94%
85 | CCCc1nc2sc3c(c2c(=O)n1NC(=O)CCCl)CCCC3 | -96.6% (active)
86 | O=C(O)c1ccc([N+](=O)[O-])cc1Sc1ccsc1 | 4.28%
87 | O=C(CN1C(=O)NC2(CCCCC2)C1=O)NCCC1=CCCCC1 | 21.6%
88 | CC(=O)Nc1cccc(-c2csc(Nc3cccc(C)n3)n2)c1 | -56.6% (active)
89 | CCCCCCCCN1C(=O)[C@H](CC(=O)NCC23CC4CC(CC(C4)C2)C3)C[C@@]2(C(=O)OC)CCCCC=C12 | -29.6%

Reference: PubChem BioAssay AID743279 (National Center for Advancing Translational Sciences (NCATS), 2014)
